Several values for one entry are separate records, joined by “and”; a condition that tells them apart may be missing. Equal values may be shown once. The panel holds about 83,000 compounds, 20% with a hit somewhere; the sample as a whole holds those more often.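 Interpretation: 100, growth as untreated; towards 0, rising growth inhibition; 0, no net growth; 0 to -100, cell death. Compounds scoring below 10 were considered active.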 Activity calls are given as the source filed them.
System: HCT-15 colon
Test: NCI-60 one-dose screen, 48 h (100 = growth as untreated, 0 = no growth, -100 = all killed)
Conditions: 10 µM
Protocol: Growth inhibition of the HCT-15 human tumor cell line is measured as a screen for anti-cancer activity. Cells are grown in 96 well plates and exposed to the test compound for 48 hours. Compounds are tested at a single concentration, which is 10^-5 M for most compounds. The reported endpoint is percent growth (GI% or GIPRCNT), where numbers from 0 - 100% represent growth inhibition, and numbers from -100% - 0 represent cell death. For example, a value of 40 represents 60% growth inhibition. A value of 0 means no net growth occurred over the course of the experiment. A value of -40 indicates 40% of cells at the beginning of the experiment died by the end of the experiment. A value of -100 means all cells are dead at the end of the experiment.
NCI-60 Human Tumor Cell Lines Screen was performed using the standard one-dose NCI protocol, which is described in more detail at https://dtp.cancer.gov/discovery_development/nci-60/default.htm.
Compounds with GIPRCNT values below 10 were considered active. Activity score was based on GIPRCNT using the following formula: […]
Score is 0 for GIPRCNT values of 100 or above, 50 for GIPRCNT values of 0, and 100 for GIPRCNT values of -100.

**Q.** For `COc1ccc(-c2cscc2N)cc1`, which growth is on record?
**A.** 63.1% (inactive)

**Q.** With `O=C(Nc1c(Cl)cccc1Cl)Oc1cccc2cccnc12` as the molecule, how does the growth read?
**A.** 27.9% (inactive)

**Q.** For `O=C(O)c1c(Cl)c(Cl)c(Cl)c(Cl)c1-c1c2cc(I)c(=O)c(I)c-2oc2c(I)c(O)c(I)cc12`, which growth is on record?
**A.** 101% (inactive) and 107% (inactive) and 90.1% (inactive)

Same assay, conditions: 10 µM unless noted

**Q.** For `O=C(/C=C/c1cccc(Cl)c1)c1ccccc1`, which growth is on record?
**A.** 56.7% (inactive) and 62.8% (inactive)

**Q.** How did the growth turn out when `CC1OC2CC(=O)OC2C2=C1C(=O)c1c(O)cccc1C2=O` (stereo not given) was run?
**A.** -76.6% (active)

**Q.** Which growth does the source give for `C[N+](C)=c1ccc2nc3c(cc(NCCCNc4cc5oc6cc(=[N+](C)C)ccc-6nc5c5ccccc45)c4ccccc43)oc-2c1` here?
**A.** -29.2% (active)

**Q.** `O=C1c2ccccc2C(=O)N1c1ccccc1` was tested. Which growth did it give?
**A.** 105% (inactive)

**Q.** With `CC1SC(=S)N(c2ccc(Cl)cc2)C1=O` (stereo not given) as the molecule, how does the growth read?
**A.** 96.5% (inactive) and 84.1% (inactive)

**Q.** `C=C(Cl)C(=NC(C)(C)C)Nc1ccccc1C` was tested. Which growth did it give?
**A.** 101% (inactive)

**Q.** For `COc1ccccc1/C=C\C(=O)c1ccccc1`, which growth is on record?
**A.** 70.2% (inactive)

**Q.** Which growth does the source give for `Cc1ccc(N=C=C(c2ccccc2)c2ccccc2)cc1` here?
**A.** 67.6% (inactive)

**Q.** For `O=[N+]([O-])c1ccc(N=Nc2ccc(O)cc2O)cc1`, which growth is on record?
**A.** 36.9% (inactive)

**Q.** `CN(C)C(=O)SC1=C(c2c(Cl)cccc2Cl)C(=O)c2ccccc21` was tested. Which growth did it give?
**A.** -22.4% (active)

**Q.** With `NC(N)=N/N=C/c1ccc([N+](=O)[O-])o1` as the molecule, how does the growth read?
**A.** 68.1% (inactive)

**Q.** `CC1(C)CC([P+](c2ccccc2)(c2ccccc2)c2ccccc2)=NN1` was tested. Which growth did it give?
**A.** 94.3% (inactive)

**Q.** How did the growth turn out when `CCN1/C(=C\c2cc[n+](CC)c3ccccc23)C=Cc2ccccc21` was run?
**A.** 29.7% (inactive)

**Q.** `Oc1c(Br)c(Br)c(O)c(Br)c1Br` was tested. Which growth did it give?
**A.** 11% (inactive)

**Q.** For `CCN(CC)CC(C)(C)C(=O)/C=C/c1ccc(Cl)c(Cl)c1`, which growth is on record?
**A.** -34% (active)

**Q.** Which growth does the source give for `NC(=S)N/N=C\c1nccc2c(C(F)(F)C(F)(F)C(F)(F)F)cccc12` here?
**A.** 28.2% (inactive)

**Q.** `C1=C(c2ccccc2)C(c2ccc(OCCN3CCCCC3)cc2)Oc2ccccc21` (stereo not given) was tested. Which growth did it give?
**A.** 23.2% (inactive)

**Q.** With `NC1=CC(=O)c2ccccc2C1=O` as the molecule, how does the growth read?
**A.** 61.5% (inactive)

**Q.** Which growth does the source give for `COc1ccc2nc3cc(Cl)ccc3c(NCCNc3c4ccc(Cl)cc4nc4ccc(OC)cc34)c2c1` here?
**A.** -65.9% (active)

**Q.** `Nc1nc(N)c2nc(CNc3ccc(C(=O)NC(CCC(=O)O)C(=O)O)cc3)cnc2n1` (stereo not given) was tested. Which growth did it give?
**A.** 27% (inactive) and 26% (inactive)

**Q.** `Oc1ccc(/C=N/NC(=S)Nc2ccccc2)nc1` was tested. Which growth did it give?
**A.** 24.8% (inactive)

**Q.** `O=C1C=CC(=O)N1C1c2ccccc2-c2ccccc21` was tested. Which growth did it give?
**A.** 61.6% (inactive)

**Q.** How did the growth turn out when `Cc1ccnc(NC(c2ccccc2)c2ccc3cccnc3c2O)c1` (stereo not given) was run?
**A.** 27.9% (inactive)

**Q.** How did the growth turn out when `COC(=O)[C@@]12OC[C@]34[C@H]([C@@H](O)[C@@H]1O)[C@@]1(C)[C@H](O)C(=O)C=C(C)[C@@H]1C[C@H]3OC(=O)C(OC(C)=O)[C@@H]24` (stereo not given in full) was run?
**A.** -27.3% (active)

**Q.** `O=C1C2=C(Nc3cc([N+](=O)[O-])ccc3N2)OC1c1c2ccccc2cc2ccccc12` (stereo not given) was tested. Which growth did it give?
**A.** 20.5% (inactive)

**Q.** With `CN(C)c1ccc(N=Nc2cccc3ccccc23)cc1` as the molecule, how does the growth read?
**A.** 93.1% (inactive)

**Q.** `OC(CNc1ccnc2cc(Cl)ccc12)CNc1ccnc2cc(Cl)ccc12` was tested. Which growth did it give?
**A.** 97% (inactive)

**Q.** With `O=C(Nc1ccc(F)cc1)ON=C1CCCCC1` as the molecule, how does the growth read?
**A.** 97% [100 µM] (inactive)

**Q.** `N#CSCc1c(Cl)cccc1Cl` was tested. Which growth did it give?
**A.** 14.6% (inactive)

**Q.** For `Cc1cc(N)c2ccccc2[n+]1CCCCCCCCCC[n+]1c(C)cc(N)c2ccccc21`, which growth is on record?
**A.** 26.2% (inactive) and 42.4% (inactive)

**Q.** For `Cc1ccc2nc(C[n+]3ccc4ccccc4c3)ccc2c1`, which growth is on record?
**A.** 99% (inactive)

**Q.** With `Cc1c2ccccc2c(C)c2c1ccc1ccccc12` as the molecule, how does the growth read?
**A.** 90.3% (inactive)

**Q.** With `C/C=C1\SC(=S)NC1=O` as the molecule, how does the growth read?
**A.** 98.9% (inactive)

**Q.** With `CNC(=O)N/N=C/c1ccc([N+](=O)[O-])o1` as the molecule, how does the growth read?
**A.** 107% (inactive)

Same assay, conditions: 100 µM

**Q.** `COc1ccc(-c2cscc2N)cc1` was tested. Which growth did it give?
**A.** 63.9% (inactive)

**Q.** `O=C(Nc1c(Cl)cccc1Cl)Oc1cccc2cccnc12` was tested. Which growth did it give?
**A.** 18.3% (inactive)

**Q.** For `O=C(O)c1c(Cl)c(Cl)c(Cl)c(Cl)c1-c1c2cc(I)c(=O)c(I)c-2oc2c(I)c(O)c(I)cc12`, which growth is on record?
**A.** 22.9% (inactive)

From PubChem BioAssay (NCI)
